The supplement of paper PMC11732987, “Enantioselective OTUD7B fragment discovery through chemoproteomics screening and high-throughput optimisation” (Communications Chemistry, 2025)

Columns and labels:
Assay in all cases: log2 ratio of Biotin-Ahx-Ub-VS probe labelling (fragment/DMSO); higher = less target engagement (more negative = stronger competition), active = hit call of the paper (q ≤ 0.05, log2 ratio ≤ -1)
Details in all cases: compound concentration: 200 uM; treatment time: 3 h
USP34 = USP34 (UniProt Q70CQ2)
Chain of USP34 (Q70CQ2 whole entry, the tested form may be a part): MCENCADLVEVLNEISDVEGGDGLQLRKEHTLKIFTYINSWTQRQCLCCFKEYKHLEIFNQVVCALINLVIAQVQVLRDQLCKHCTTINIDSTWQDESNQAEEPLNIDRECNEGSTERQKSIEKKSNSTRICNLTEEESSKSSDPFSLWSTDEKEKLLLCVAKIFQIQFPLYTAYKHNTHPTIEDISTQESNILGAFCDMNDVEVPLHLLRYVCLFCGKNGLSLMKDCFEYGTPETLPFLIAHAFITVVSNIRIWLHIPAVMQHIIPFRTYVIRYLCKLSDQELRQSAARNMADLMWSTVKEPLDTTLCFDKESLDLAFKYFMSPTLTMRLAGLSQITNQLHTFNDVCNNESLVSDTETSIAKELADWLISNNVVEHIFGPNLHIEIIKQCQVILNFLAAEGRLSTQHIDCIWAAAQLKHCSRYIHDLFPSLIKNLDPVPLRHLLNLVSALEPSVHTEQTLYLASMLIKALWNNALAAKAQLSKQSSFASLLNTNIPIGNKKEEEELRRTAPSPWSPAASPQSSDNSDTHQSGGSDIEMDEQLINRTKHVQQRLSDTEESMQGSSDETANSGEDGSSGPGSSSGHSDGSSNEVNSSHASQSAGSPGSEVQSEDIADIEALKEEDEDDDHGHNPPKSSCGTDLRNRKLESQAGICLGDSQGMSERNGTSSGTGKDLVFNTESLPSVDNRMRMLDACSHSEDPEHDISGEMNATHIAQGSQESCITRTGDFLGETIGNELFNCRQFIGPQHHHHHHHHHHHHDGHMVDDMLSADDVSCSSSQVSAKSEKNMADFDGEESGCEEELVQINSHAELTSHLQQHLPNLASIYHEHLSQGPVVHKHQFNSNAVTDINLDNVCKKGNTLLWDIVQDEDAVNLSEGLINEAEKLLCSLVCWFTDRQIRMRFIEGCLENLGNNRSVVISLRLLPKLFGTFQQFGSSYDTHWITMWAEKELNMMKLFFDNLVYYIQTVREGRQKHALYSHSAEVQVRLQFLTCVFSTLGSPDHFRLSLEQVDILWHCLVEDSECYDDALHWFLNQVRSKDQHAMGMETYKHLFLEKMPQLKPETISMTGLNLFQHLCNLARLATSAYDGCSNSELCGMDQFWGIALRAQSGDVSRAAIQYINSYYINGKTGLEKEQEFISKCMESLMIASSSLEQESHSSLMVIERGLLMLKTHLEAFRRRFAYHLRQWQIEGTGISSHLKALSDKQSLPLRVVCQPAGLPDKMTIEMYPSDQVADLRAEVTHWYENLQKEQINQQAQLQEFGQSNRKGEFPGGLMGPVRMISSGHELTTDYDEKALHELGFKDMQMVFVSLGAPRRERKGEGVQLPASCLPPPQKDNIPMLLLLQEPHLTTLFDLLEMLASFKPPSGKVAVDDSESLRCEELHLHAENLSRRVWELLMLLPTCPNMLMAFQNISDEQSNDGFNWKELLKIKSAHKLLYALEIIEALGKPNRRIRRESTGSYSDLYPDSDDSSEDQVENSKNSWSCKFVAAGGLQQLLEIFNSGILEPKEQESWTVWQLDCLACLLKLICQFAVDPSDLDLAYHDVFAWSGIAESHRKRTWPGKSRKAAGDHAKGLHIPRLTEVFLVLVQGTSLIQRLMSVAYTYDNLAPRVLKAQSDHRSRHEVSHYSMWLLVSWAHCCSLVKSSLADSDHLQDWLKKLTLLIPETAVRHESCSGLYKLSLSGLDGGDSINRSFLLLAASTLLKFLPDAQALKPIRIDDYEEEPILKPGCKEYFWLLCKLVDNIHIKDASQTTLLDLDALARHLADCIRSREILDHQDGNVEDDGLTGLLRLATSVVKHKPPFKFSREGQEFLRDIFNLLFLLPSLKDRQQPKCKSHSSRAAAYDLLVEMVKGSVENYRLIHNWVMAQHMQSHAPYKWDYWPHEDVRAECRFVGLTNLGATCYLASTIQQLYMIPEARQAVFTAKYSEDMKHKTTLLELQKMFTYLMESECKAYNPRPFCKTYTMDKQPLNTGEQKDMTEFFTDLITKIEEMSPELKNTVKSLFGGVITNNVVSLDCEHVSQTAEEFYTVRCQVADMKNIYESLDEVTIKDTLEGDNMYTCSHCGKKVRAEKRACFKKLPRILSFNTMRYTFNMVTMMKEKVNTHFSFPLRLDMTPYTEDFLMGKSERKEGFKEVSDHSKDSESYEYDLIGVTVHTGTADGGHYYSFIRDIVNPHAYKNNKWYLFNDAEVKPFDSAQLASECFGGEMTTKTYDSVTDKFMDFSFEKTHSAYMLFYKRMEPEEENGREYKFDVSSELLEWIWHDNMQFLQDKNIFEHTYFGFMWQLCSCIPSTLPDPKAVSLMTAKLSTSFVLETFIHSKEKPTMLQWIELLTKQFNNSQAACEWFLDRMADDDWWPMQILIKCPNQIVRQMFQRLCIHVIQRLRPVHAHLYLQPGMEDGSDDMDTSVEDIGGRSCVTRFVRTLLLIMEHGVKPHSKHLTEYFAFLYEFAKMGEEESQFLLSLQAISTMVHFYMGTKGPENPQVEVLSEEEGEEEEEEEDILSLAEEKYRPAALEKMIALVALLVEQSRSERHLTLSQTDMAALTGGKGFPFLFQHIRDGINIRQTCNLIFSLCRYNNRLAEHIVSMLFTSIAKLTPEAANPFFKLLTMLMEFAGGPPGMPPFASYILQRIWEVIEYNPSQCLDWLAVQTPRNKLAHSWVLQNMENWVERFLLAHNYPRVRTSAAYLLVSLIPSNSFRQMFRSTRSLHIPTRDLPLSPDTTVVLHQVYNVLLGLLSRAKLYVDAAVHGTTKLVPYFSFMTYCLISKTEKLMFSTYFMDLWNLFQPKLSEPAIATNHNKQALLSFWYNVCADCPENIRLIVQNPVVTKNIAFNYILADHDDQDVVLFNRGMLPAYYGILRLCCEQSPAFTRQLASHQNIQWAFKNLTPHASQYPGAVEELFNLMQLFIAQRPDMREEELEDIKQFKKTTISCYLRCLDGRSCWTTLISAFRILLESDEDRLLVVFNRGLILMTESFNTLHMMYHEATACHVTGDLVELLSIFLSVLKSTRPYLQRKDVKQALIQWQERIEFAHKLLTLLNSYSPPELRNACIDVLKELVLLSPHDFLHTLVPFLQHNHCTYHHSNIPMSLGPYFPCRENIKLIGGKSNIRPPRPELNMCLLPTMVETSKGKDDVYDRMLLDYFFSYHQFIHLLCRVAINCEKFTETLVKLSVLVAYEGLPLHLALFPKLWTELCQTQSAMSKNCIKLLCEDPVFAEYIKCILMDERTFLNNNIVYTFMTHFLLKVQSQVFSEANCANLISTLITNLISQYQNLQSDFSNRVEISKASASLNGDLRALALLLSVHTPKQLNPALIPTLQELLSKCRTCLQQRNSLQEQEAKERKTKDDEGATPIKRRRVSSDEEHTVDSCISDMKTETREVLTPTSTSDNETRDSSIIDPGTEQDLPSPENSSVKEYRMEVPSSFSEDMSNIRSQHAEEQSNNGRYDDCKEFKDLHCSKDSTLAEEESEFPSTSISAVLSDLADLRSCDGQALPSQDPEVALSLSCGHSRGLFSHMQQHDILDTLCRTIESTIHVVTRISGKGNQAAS
In short: (§1)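 Global-median-normalised Spectronaut label-free quantities were compared by unpaired t-test, and values are average log2 ratios of fragment over vehicle. Only proteins with ≥2 unique peptides were used. HEK293T lysate (495 µg per sample) was treated in triplicate with fragment at 200 µM or vehicle for 3 h and then with Biotin-Ahx-Ub-VS at 0.5 µM final for 1 h. Labelled DUBs were then NeutrAvidin-enriched, digested with LysC and trypsin, and run by diaPASEF LC-MS/MS.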

USP36 = biological target: T1, USP36 (UniProt Q9P275)
T1 sequence (whole entry): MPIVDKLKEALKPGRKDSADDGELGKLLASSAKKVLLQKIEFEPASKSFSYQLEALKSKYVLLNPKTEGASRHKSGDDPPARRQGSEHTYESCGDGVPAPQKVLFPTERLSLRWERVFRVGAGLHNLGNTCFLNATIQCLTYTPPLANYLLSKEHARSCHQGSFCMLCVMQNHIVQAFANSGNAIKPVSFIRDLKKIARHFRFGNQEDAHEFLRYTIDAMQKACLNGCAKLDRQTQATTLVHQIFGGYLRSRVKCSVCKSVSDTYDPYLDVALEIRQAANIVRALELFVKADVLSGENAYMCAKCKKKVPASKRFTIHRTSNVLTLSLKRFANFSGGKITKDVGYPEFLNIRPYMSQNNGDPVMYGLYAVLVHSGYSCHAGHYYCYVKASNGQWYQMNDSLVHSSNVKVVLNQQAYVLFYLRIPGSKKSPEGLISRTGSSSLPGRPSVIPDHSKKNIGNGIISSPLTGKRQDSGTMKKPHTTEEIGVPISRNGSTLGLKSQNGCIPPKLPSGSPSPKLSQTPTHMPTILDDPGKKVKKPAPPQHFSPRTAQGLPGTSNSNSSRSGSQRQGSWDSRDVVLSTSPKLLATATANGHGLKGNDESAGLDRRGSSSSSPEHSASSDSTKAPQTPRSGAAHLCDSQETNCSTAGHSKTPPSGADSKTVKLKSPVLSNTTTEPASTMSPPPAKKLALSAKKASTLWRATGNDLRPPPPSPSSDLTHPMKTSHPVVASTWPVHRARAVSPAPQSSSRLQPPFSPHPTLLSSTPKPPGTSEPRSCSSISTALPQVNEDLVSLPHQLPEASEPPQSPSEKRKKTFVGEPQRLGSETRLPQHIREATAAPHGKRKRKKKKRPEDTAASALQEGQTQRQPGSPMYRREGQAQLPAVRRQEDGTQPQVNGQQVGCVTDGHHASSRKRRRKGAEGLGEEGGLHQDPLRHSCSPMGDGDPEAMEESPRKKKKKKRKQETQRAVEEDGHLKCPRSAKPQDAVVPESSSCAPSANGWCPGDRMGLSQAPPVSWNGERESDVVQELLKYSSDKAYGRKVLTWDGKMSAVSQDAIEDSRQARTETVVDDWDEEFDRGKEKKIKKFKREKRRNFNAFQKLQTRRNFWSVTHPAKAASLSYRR
In short: as §1

USP38 = biological target: T2, USP38 (UniProt Q8NB14)
T2 sequence (whole entry): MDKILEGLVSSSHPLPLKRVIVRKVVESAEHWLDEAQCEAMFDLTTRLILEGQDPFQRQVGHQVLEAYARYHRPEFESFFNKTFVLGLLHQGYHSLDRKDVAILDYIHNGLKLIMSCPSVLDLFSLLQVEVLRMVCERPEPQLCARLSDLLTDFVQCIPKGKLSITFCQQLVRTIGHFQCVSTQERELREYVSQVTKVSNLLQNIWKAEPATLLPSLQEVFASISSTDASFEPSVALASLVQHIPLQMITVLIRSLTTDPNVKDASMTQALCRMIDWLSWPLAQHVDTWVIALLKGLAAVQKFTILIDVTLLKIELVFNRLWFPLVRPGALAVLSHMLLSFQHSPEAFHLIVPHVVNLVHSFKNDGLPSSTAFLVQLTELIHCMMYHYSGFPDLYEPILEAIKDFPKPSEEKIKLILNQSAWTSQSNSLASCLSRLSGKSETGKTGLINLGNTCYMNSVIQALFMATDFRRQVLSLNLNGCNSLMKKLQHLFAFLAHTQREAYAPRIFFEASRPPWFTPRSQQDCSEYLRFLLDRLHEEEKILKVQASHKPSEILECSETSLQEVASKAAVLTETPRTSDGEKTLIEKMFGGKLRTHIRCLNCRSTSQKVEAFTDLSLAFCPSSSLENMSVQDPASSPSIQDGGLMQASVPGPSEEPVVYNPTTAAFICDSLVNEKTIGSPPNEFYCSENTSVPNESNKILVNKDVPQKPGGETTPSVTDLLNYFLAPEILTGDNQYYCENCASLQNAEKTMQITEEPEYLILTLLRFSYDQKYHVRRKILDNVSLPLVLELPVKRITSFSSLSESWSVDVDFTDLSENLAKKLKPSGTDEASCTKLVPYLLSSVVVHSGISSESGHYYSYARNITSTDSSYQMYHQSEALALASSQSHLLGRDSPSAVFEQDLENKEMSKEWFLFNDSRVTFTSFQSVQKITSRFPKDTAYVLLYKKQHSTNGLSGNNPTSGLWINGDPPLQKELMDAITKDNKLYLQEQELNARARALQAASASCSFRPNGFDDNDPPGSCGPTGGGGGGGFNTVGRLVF
In short: as §1

USP39 = biological target: T3, USP39 (UniProt Q53GS9)
T3 sequence (whole entry): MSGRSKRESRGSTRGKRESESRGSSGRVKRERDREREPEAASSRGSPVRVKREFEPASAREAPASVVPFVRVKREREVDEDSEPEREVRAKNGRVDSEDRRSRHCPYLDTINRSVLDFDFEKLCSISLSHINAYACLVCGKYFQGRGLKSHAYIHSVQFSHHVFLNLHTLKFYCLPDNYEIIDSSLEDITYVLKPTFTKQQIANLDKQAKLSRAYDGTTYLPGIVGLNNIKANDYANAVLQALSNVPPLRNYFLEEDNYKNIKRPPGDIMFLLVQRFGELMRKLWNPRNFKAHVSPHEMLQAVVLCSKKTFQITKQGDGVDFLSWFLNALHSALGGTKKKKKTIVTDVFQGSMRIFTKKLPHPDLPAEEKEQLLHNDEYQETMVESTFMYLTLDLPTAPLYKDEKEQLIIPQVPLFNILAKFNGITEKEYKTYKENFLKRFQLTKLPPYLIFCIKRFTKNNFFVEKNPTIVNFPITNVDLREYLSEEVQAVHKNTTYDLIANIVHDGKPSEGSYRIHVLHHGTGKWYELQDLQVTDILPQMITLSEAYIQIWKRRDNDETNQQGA
In short: as §1

USP4 = biological target: T4, USP4 (UniProt Q13107)
T4 sequence (whole entry): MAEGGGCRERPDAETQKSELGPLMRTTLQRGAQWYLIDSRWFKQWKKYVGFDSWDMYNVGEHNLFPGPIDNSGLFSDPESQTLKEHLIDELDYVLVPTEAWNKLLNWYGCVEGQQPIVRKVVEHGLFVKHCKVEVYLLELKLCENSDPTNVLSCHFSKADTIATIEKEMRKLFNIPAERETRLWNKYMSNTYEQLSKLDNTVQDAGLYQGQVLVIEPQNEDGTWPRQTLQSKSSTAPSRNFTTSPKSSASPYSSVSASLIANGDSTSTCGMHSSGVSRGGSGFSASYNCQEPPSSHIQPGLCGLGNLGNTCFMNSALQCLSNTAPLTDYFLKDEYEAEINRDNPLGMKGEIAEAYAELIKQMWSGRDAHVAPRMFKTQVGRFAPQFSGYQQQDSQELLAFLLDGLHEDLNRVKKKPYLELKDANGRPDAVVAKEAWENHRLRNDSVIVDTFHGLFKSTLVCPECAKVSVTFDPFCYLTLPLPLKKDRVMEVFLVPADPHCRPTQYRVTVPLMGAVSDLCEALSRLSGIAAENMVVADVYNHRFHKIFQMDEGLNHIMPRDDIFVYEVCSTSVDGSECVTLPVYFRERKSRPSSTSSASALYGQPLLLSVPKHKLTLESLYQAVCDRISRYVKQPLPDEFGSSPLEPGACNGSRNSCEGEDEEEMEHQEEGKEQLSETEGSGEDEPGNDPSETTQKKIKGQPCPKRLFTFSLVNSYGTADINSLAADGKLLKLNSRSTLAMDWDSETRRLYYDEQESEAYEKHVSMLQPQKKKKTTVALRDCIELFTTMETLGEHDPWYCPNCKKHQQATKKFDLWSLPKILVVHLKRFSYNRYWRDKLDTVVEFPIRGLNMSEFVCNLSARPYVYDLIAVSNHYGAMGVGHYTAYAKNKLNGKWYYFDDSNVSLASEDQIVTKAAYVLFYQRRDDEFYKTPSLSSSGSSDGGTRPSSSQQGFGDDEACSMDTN
In short: as §1

Measured: log2 ratio of Biotin-Ahx-Ub-VS probe labelling

O=C(CCl)NCCC1COCCO1 (stereo not given)
inactive: USP34 -0.0886 | USP36 -0.0548 | USP38 -0.0125 | USP39 0.0236 | USP4 -0.00705
